Hits are enriched below; roughly 2.2% of the tested compounds scored in any of these assays.
APP transl inh: inhibitors of APP translation via 5'UTR reporter, primary screen, APP 5'UTR luciferase, SH-SY5Y cells; SH-SY5Y APP 5'UTR-luciferase reporter, luminescence; inhibition, % at 2 µM; hit rate 0.82% among 190,000; AID 1285, 2008;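 active means inhibition above a set limit, derived from the sample mean plus 3 SD, cut at about 45% in these data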
aSyn 5UTR inh: MLPCN primary screen, SNCA 5' untranslated region; alpha-synuclein 5'UTR reporter, inhibitor activity; inhibition, % (tested at 7.5 µM); hit rate 0.82% among 300,000; in the data active means inhibition above about 60%;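 further: H4 neuroglioblastoma cells stably carrying SNCA 5'UTR luciferase fusion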
KLF5 inh: KLF5 expression inhibitors, primary screen, DLD-1 cells, luminescence; DLD-1 KLF5 promoter-luciferase reporter; hit rate 0.23% among 290,000; inhibition, % at 5 µM;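 active means inhibition above a per-plate limit of that plate's mean compound inhibition plus 3 SD, cut at about 60% in these data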;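 further: higher means less KLF5 promoter-driven luciferase light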
BaF3 parental: parental Ba/F3 cell viability inhibition, counter-screen for JAK2V617F inhibitor project, murine pro-B, CellTiter-Glo luminescence. CellTiter-Glo ATP luminescence. inhibition, % at 5.6 µM. hit rate 1.1% among 220,000;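 active means inhibition above a per-campaign cutoff, the mean inhibition of all tested compounds plus 3 SD, cut at about 27% in these data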
Ba/F3 V617F tox: reduced viability of JAK2V617F-dependent Ba/F3 cells, primary screen, JAK2V617F inhibitor project, cell-based, Ba/F3 EpoR-JAK2V617F, luminescence; AID 1446, 2008; ATP luminescence; inhibition, % at 5.6 µM; hit rate 1.1% among 220,000;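 active means inhibition above the campaign mean plus 3 SD over all tested compounds, cut at about 24% in these data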;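 further: cytokine-independent growth of Ba/F3 cells driven by EpoR plus mutant JAK2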
IEC-6 tox-1: cytotoxicity in IEC-6 intestinal epithelial cells, primary screen, cytotoxicity control for KLF5 inhibitor project, cell-based, luminescence; IEC-6 cytotoxicity, luminescence viability; hit rate 0.78% among 290,000; AID 1825, 2009; inhibition, % at 5 µM; in the data active means inhibition above about 22%
KLF5 inh confirm: KLF5 expression inhibitors, confirmation, DLD-1 cells, luminescence | shares compounds with KLF5 inh | DLD-1 KLF5 promoter firefly luciferase reporter | inhibition, % at 4 µM | hit rate 79% among 610 | AID 1834, 2009;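 active means inhibition above a set limit taken from the earlier primary screen, cut at about 63% in these data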
IEC-6 tox-2: cytotoxicity in rat IEC-6 cells, cytotoxicity control for KLF5 inhibitor project, cell-based, luminescence, triplicate; inhibition, % at 4 µM; IEC-6 rat intestinal cells, viability luminescence; shares compounds with KLF5 inh; AID 1905, 2009; hit rate 56% among 610; in the data active means inhibition above about 23%;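 further: cells exposed to compounds for 48 hours before viability read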
Each line names hits and unclear results; the compound was inactive in the other large screens (follow-up assays come after a bar, where shown).

CC(C)(C)c1ccc(C(=O)O/N=C(\N)c2ccccc2)cc1	KLF5 inh 71 (no result: APP transl inh, BaF3 parental, Ba/F3 V617F tox) | KLF5 inh confirm 66 | IEC-6 tox-2 inactive
CN(C(=O)COC(=O)/C=C/c1cccc([N+](=O)[O-])c1)C1CCS(=O)(=O)C1 (centres undefined)	KLF5 inh 83 (no result: APP transl inh) | KLF5 inh confirm 97 | IEC-6 tox-2 inactive
COc1cccc(C(=O)O/N=C(\N)CS(=O)(=O)c2ccccc2)c1	none (no result: APP transl inh, BaF3 parental, Ba/F3 V617F tox)
Cc1ccc(C)c(NC(=S)NC(NC(=O)N(C)C)C(Cl)(Cl)Cl)c1 (centres undefined)	none
CCOC(=O)CN1C2=NCCN2c2ccccc21	KLF5 inh 79 | KLF5 inh confirm inactive | IEC-6 tox-2 inactive
CC1CCCCN1S(=O)(=O)c1ccc(C(=O)Nc2nnc(-c3ccccc3Cl)o2)cc1 (centres undefined)	none
CC(C)Cc1nc(SCC(=O)N2CCCCC2)c2c(=O)n(C)c(=O)n(C)c2n1	none (no result: APP transl inh, BaF3 parental, Ba/F3 V617F tox)
CCN(CC)c1ccc(S(=O)(=O)N2CCOCC2)cc1NC(=O)CSC(=S)N1CCCC1	none (no result: APP transl inh, BaF3 parental, Ba/F3 V617F tox)
Cc1ccc(S(=O)(=O)N2CCC(C(=O)OCC(=O)N3CCCC3=O)CC2)cc1C	none (no result: APP transl inh, KLF5 inh, BaF3 parental, Ba/F3 V617F tox, IEC-6 tox-1)
O=C(c1ccccc1)c1cc([N+](=O)[O-])ccc1N1CCOCC1	APP transl inh 92, aSyn 5UTR inh 101, KLF5 inh 74, BaF3 parental 74, Ba/F3 V617F tox 71, IEC-6 tox-1 80 | KLF5 inh confirm 72 | IEC-6 tox-2 58
O=C1NC2(CCCCC2)C(=O)N1Cc1cccc(C(F)(F)F)c1	none
COc1ccccc1NC(=O)c1cnc(Nc2ccccc2OC)c2ccccc12	APP transl inh 94, aSyn 5UTR inh 101, KLF5 inh 72, BaF3 parental 83, Ba/F3 V617F tox 85, IEC-6 tox-1 69 | KLF5 inh confirm 71 | IEC-6 tox-2 47
CCC(C)NC(=O)NC(=O)N(C1CCCCC1)S(C)(=O)=O (centres undefined)	none
CC1(C)N=C(N)N=C(N)N1c1ccc(OCCCOc2ccccc2)c(Cl)c1	aSyn 5UTR inh 78, KLF5 inh 77, BaF3 parental 102, Ba/F3 V617F tox 97, IEC-6 tox-1 82 (no result: APP transl inh) | KLF5 inh confirm 73 | IEC-6 tox-2 66
CC1=CC(=O)c2ccccc2C1=O	none
Cc1cc(S(=O)(=O)N2CCCC(N(C)CCc3ccccn3)C2)c(C)cc1Cl (centres undefined)	none (no result: APP transl inh, BaF3 parental, Ba/F3 V617F tox)
CN(C)c1ccc(C(=O)c2ccccc2)cc1	none
Cc1ccc(-n2nnc(-c3nccs3)n2)cc1	aSyn 5UTR inh 95, KLF5 inh 63 | KLF5 inh confirm 64 | IEC-6 tox-2 inactive
CCCc1cc(=O)oc2cc(OCC(=O)NC3CC(C)(C)NC(C)(C)C3)ccc12	none (no result: APP transl inh, BaF3 parental, Ba/F3 V617F tox)
Oc1c(C(c2cccs2)N2CCN(c3ccccc3)CC2)ccc2cccnc12 (centres undefined)	APP transl inh 59, KLF5 inh 69, BaF3 parental 83, Ba/F3 V617F tox 98 (no result: aSyn 5UTR inh) | KLF5 inh confirm inactive | IEC-6 tox-2 inactive
COc1ccc(S(=O)(=O)NC2CCSc3ccccc32)cc1OC (centres undefined)	none (no result: APP transl inh, BaF3 parental, Ba/F3 V617F tox)
O=C(NC1=NCCS1)C1COc2ccccc2O1 (centres undefined)	aSyn 5UTR inh 98, KLF5 inh 69 | KLF5 inh confirm 71 | IEC-6 tox-2 inactive
CCOC(=O)N1CCN(Cc2nnc(-c3cccc(Br)c3)o2)CC1	none (no result: APP transl inh, BaF3 parental, Ba/F3 V617F tox)
COc1cc(/C=C/C(=O)OCC(=O)N(C)C2CCS(=O)(=O)C2)ccc1OC(F)F (centres undefined)	none (no result: APP transl inh, BaF3 parental, Ba/F3 V617F tox)
CCOc1ccc(N(CC)C(=O)c2cn(CC)c(=O)c3cc(OC)c(OC)cc23)cc1	none (no result: APP transl inh, BaF3 parental, Ba/F3 V617F tox)
COCCn1c(C)cc(C2=NNC(=Nc3ccccc3F)SC2)c1C	APP transl inh 52, aSyn 5UTR inh 91, KLF5 inh 89 | KLF5 inh confirm inactive | IEC-6 tox-2 inactive
Cc1cc(C)c2nc(NC(=O)[C@@H](NC(=O)c3cccc(S(=O)(=O)N4CCOCC4)c3)C(C)C)sc2c1	KLF5 inh 74 | KLF5 inh confirm 100 | IEC-6 tox-2 45
COc1ccc(C(C)=O)cc1COC(=O)c1cc(=O)c2ccccc2o1	none (no result: APP transl inh, BaF3 parental, Ba/F3 V617F tox)
CSc1nnc(NC(=O)c2ccc3c(c2)OCO3)s1	aSyn 5UTR inh 81, KLF5 inh 75 (no result: APP transl inh, BaF3 parental, Ba/F3 V617F tox) | KLF5 inh confirm inactive | IEC-6 tox-2 inactive
Cc1cccc(OCC(=O)Nc2ccc3c(c2)C(=O)NC3=O)c1	none (no result: APP transl inh, BaF3 parental, Ba/F3 V617F tox)
O=C(O)c1ccc(N=Nc2c(O)ccc3ncccc23)cc1	KLF5 inh 87 (no result: APP transl inh, BaF3 parental, Ba/F3 V617F tox) | KLF5 inh confirm inactive | IEC-6 tox-2 inactive
CCn1c(=S)sc2c(=O)n(CC(=O)Nc3cccc(Cl)c3)c(C)nc21	none (no result: APP transl inh, BaF3 parental, Ba/F3 V617F tox)
C[N+](C)(C)CCCCCC[N+](C)(C)C	none (no result: APP transl inh, KLF5 inh, BaF3 parental, Ba/F3 V617F tox, IEC-6 tox-1)
CN(C)c1ccc(/C=C(\C#N)c2ccccn2)cc1	aSyn 5UTR inh 102, KLF5 inh 69 | KLF5 inh confirm 66 | IEC-6 tox-2 inactive
CCC(Oc1ccc(Br)cc1)C(=O)N1CCN(c2ncccn2)CC1 (centres undefined)	none (no result: APP transl inh, BaF3 parental, Ba/F3 V617F tox)
COc1ccc(NC(=O)C2CCCN(S(=O)(=O)c3ccc4c(c3)CCCN4C(C)=O)C2)cc1Cl (centres undefined)	none (no result: APP transl inh, BaF3 parental, Ba/F3 V617F tox)
CCOc1ccc2c(c1)sc(N)[n+]2Cc1cc(C)cc2cccnc12	APP transl inh 94, KLF5 inh 76, BaF3 parental 80, Ba/F3 V617F tox 86, IEC-6 tox-1 76 | KLF5 inh confirm 73 | IEC-6 tox-2 67
Cc1ccc2nc(NC(=O)CCCc3nc4ccccc4s3)sc2c1	KLF5 inh 88 | KLF5 inh confirm 98 | IEC-6 tox-2 inactive
CCOc1ccc(Nc2nc(N)c3ccccc3n2)cc1	aSyn 5UTR inh 102, KLF5 inh 81 (no result: APP transl inh, BaF3 parental, Ba/F3 V617F tox) | KLF5 inh confirm inactive | IEC-6 tox-2 inactive
Cc1ccc(NC(=O)CNCc2cccs2)cc1Br	none (no result: APP transl inh, BaF3 parental, Ba/F3 V617F tox)
COc1ccc2cc(C#N)c(SCC(=O)N3CC(=O)Nc4ccccc43)nc2c1	none (no result: APP transl inh)
Cc1ccc(C(=O)Nc2ccc(Cl)cc2C)c(Cl)c1	none
COc1cccc2c1C(CO)N1C(C#N)C3CC(C(=O)O)C(C1C2)N3C (centres undefined)	KLF5 inh 110, BaF3 parental 95, Ba/F3 V617F tox 94, IEC-6 tox-1 100 (no result: APP transl inh, aSyn 5UTR inh) | KLF5 inh confirm 109 | IEC-6 tox-2 100
CN(C)c1ccc(Nc2nc(N)c3ccccc3n2)cc1	aSyn 5UTR inh 109, KLF5 inh 91 (no result: APP transl inh, BaF3 parental, Ba/F3 V617F tox) | KLF5 inh confirm 67 | IEC-6 tox-2 inactive
c1ccc2[nH]c(-c3cnco3)cc2c1	none (no result: APP transl inh, BaF3 parental, Ba/F3 V617F tox)
O=C(O)CSCC(=O)Nc1ccc(C2CCCCC2)cc1	APP transl inh 68, aSyn 5UTR inh 108, KLF5 inh 75 | KLF5 inh confirm 77 | IEC-6 tox-2 inactive

Source: PubChem
